Assay in all cases: DAPPL (digital affinity profiling via proximity ligation, sequencing); 10 mM Tris-HCl pH 7.5, 50 mM NaCl, 1 mM DTT, 4% glycerol, room temperature, 30 min; GST-TFs on glutathione beads, 16-mer random dsDNA library, 0.1% formaldehyde crosslink after washing; high values mean tight binding
Conditions in all cases: protein: recombinant; tags: N-terminal GST; dsDNA, one strand shown

The target of test [1] is T1, ELK1 (Homo sapiens, UniProt P19419 1-428).
T1 sequence: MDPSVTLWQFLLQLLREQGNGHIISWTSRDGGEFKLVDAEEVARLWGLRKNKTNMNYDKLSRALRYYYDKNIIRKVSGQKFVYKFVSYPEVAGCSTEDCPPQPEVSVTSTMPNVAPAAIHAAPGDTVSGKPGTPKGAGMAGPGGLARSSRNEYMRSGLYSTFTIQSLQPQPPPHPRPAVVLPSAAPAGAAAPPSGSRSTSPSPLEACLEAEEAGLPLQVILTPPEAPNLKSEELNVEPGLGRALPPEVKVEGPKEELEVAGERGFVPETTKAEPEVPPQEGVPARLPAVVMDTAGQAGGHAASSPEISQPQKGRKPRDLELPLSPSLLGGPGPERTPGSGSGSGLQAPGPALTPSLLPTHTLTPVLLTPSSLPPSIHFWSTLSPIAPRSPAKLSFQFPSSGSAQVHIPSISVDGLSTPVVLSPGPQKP
The method in brief:
(§1)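 Sequencing on an Illumina NextSeq500 followed washing, crosslinking with 0.1% formaldehyde, proximity ligation (BsaI/T4 ligase, 1 h, 37 °C) and PCR amplification of pools that had been incubated for 30 min at room temperature with 200 nmole of a random double-stranded 16-mer DNA library in Tris/NaCl/DTT/glycerol buffer. Each pool held DNA-barcoded human transcription factors, expressed in yeast as GST fusions and captured on glutathione beads, plus a tag-only sample. Binding signal is a hexamer's read frequency for a factor divided by its frequency in the tag-only sample.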

Test [2] addresses T2, GABPA (Homo sapiens, UniProt Q06546 1-454).
T2 sequence: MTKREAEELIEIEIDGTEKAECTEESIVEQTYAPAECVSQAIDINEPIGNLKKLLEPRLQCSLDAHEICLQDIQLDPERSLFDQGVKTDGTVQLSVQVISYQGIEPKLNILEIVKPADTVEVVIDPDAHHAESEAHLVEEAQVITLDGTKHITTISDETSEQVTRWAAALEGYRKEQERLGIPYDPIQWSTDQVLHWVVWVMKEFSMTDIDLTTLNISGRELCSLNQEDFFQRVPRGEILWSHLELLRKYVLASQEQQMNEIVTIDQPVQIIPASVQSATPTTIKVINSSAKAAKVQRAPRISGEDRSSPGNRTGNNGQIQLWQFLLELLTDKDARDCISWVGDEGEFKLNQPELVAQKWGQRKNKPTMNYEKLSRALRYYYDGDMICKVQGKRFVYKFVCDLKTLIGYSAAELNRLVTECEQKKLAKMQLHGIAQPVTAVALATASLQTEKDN
The method in brief: as §1

Test [3] addresses T3, ERG (Homo sapiens, UniProt P11308 1-479).
T3 sequence: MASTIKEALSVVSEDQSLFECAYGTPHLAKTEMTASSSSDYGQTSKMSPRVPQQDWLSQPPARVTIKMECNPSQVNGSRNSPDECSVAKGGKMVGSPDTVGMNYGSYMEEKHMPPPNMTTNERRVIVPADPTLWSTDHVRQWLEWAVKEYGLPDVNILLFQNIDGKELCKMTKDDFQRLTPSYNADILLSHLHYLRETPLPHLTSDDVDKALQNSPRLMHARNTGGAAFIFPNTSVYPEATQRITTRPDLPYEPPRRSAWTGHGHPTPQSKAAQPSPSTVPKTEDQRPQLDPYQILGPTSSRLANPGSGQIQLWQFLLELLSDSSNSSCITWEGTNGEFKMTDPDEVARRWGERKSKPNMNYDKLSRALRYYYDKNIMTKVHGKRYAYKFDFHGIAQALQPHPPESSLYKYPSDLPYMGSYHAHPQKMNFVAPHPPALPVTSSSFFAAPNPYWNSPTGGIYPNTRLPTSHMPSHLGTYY
In a few lines:
as §1

The target of test [4] is ELF1 (Homo sapiens, UniProt P32519 1-619). The method in brief:
as §1

Test [5] deals with T4, EHF (Homo sapiens, UniProt Q9NZC4 1-300).
T4 sequence: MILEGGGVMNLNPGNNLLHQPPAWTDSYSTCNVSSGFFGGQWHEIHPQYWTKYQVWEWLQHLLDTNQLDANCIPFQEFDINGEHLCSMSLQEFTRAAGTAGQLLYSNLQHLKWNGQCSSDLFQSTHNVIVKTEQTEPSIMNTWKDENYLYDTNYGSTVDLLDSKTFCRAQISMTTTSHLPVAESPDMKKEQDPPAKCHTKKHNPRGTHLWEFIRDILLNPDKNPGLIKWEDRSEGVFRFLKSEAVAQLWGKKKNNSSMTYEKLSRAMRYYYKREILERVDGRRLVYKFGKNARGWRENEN
In a few lines: as §1

For test [6], the target named is SPIB (Homo sapiens, UniProt Q01892 1-262). In a few lines: as §1
In test [7] the target is T5, ELK3 (Homo sapiens, UniProt P41970 1-407).
T5 sequence: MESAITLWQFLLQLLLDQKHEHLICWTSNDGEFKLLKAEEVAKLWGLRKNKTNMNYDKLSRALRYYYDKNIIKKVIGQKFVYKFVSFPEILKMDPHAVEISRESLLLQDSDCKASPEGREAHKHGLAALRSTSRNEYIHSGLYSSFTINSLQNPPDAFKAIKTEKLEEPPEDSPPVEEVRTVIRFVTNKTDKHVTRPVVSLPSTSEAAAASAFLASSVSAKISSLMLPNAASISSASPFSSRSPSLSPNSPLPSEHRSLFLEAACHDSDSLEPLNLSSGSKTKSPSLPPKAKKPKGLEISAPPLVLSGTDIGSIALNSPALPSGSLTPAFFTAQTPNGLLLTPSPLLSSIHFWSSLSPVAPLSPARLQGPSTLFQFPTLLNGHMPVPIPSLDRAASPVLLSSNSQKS
In a few lines: as §1

Test [8] has as its target ETV5 (Homo sapiens, UniProt P41161 1-510). The method in brief:
as §1

Test [9] has as its target T6, SPIC (Homo sapiens, UniProt Q8N5J4 1-248).
T6 sequence: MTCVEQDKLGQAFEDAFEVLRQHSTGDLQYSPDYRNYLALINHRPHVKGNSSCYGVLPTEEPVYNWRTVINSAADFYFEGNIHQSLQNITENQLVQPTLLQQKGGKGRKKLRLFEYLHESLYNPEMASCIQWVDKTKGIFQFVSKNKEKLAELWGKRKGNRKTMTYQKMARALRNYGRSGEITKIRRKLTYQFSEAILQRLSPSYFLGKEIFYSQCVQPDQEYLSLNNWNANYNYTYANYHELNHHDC
In a few lines: as §1

Chain of ELF1 (P32519 whole entry): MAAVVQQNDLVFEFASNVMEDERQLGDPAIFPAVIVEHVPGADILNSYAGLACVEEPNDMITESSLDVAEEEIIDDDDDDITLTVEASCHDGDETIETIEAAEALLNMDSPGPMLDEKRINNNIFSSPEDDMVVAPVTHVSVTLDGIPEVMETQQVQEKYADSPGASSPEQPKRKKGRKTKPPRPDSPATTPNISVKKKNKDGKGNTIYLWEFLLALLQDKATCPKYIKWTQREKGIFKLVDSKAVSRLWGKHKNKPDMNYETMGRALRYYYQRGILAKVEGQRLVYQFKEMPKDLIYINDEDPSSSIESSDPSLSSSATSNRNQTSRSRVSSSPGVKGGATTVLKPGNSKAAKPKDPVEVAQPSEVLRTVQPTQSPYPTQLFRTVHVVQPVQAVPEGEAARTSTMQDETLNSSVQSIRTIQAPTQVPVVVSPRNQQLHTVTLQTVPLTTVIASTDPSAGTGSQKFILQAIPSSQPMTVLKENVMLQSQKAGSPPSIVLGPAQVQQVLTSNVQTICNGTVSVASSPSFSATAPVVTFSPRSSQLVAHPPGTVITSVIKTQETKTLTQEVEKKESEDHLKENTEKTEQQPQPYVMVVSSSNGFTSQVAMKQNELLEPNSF
Chain of SPIB (Q01892 whole entry): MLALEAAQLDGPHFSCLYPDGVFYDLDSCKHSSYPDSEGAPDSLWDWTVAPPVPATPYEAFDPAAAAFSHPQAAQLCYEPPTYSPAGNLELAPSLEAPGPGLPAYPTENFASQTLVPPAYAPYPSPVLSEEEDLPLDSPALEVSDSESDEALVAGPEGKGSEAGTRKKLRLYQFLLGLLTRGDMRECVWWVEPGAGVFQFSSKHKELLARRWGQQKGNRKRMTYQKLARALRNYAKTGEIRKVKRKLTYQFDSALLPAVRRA
Chain of ETV5 (P41161 whole entry): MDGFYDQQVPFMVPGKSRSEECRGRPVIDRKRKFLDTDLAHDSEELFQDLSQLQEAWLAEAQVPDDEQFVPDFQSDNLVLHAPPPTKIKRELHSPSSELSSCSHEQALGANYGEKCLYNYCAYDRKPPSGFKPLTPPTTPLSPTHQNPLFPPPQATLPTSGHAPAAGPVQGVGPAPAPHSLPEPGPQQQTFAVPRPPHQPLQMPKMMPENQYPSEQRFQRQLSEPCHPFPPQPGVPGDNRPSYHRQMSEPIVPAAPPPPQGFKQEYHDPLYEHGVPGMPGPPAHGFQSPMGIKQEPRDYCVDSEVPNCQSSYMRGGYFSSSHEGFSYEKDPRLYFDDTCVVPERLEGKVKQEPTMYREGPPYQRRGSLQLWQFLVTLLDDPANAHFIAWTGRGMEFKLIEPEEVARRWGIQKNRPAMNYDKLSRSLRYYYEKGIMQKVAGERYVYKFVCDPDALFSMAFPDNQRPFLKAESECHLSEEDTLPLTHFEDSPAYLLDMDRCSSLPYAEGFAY

CAGCCC: the binding signal in test [1] was 1.16 fold enrichment (6-mer frequency, TF over GST control); in test [2], 1.06 fold enrichment (6-mer frequency, TF over GST control); in test [3] it was 1.18 fold enrichment (6-mer frequency, TF over GST control); in test [4], 1.09 fold enrichment (6-mer frequency, TF over GST control); in test [5] it was 1.16 fold enrichment (6-mer frequency, TF over GST control); in [6] it was 1.09 fold enrichment (6-mer frequency, TF over GST control). The binding signal was 1.11 fold enrichment (6-mer frequency, TF over GST control) in test [7]; 1.07 fold enrichment (6-mer frequency, TF over GST control) in [8]; 1.13 fold enrichment (6-mer frequency, TF over GST control) in [9].

Values taken from PMC7862700, “An all-to-all approach to the identification of sequence-specific readers for epigenetic DNA modifications on cytosine”.
